Measurements reported in ChEMBL document CHEMBL4513216, “Probing the Open Global Health Chemical Diversity Library for Multistage-Active Starting Points for Next-Generation Antimalarials” (ACS Infect Dis, 2020).
In all, about 69,000 compounds went through this assay and about 8,600 (12%) showed an effect of 50% or more. The sample as a whole holds a higher share of strong results than the screen did.

What follows are compounds tested on Plasmodium berghei (assay: Screen against P. berghei liver stage (PbLuc), transformed with Luciferase, at 10uM). Details: tested at 10 uM.
Format: functional, HepG2
`Cc1noc(C2CCCN(C(=O)c3cc(-c4ccccc4)on3)C2)n1` (stereo not given) showed an INHIBITION of 47.7%. Work on `C=Cn1cc(CN2CCc3nc(-c4cccnc4)nc(O)c3C2)c(C)n1` yielded an INHIBITION of 1.5%. `CCC(NS(=O)(=O)N1CCOCC1)c1ccccc1OC` (stereo not given) gave an INHIBITION of 4.41%. Compound `N#Cc1cccc(N2CC3(CCN(C(=O)NC4CC4)C3)CC2=O)c1` (stereo not given) has an INHIBITION of 33.4%. `CC1(C)CC(n2cc3nc(N4CCOCC4)[nH]cc-3c2=O)CC(C)(C)N1` was tested, and the INHIBITION was 60.1%. With `CC(=O)N1CCOCC2(CN(Cc3ccc(C)o3)CCO2)C1` (stereo not given) the INHIBITION was 26.7%. `CCC1CN(C(=O)c2ccc(=O)[nH]n2)CCC(=O)N1Cc1ccccc1` (stereo not given) was tested, and the INHIBITION was 25%. `COc1ccc2nc(C)c(C(=O)NCCN3CCS(=O)(=O)CC3)cc2c1` gave an INHIBITION of 46.9%. `O=C(c1ccccn1)N1C[C@@H](OCc2cccnc2)[C@H]2OCCC[C@@H]21` showed an INHIBITION of -21.1%. `O=C(Nc1c(N2CCCC2)cccc1N1CCCC1)c1cnsn1` was tested, and the INHIBITION was 42.4%. Compound `O=C(Cc1cccs1)N1CCCCC1c1ccn2ccnc2n1` (stereo not given) has an INHIBITION of 26.3%. `CSCc1cc(F)ccc1CNC(=O)N1CCC[C@@H]1CO` was tested, and the INHIBITION was 31.9%. `COc1cccc(N2CCN(CCC(=O)NC3CCCCC3)CC2)c1` was tested, and the INHIBITION was 64.6%. With `Cc1nc(CN2CCCC(NCCOc3cccc(C#N)c3)C2)no1` (stereo not given) the INHIBITION was 0.914%. In the case of `O=C(c1ccco1)N1CCCC2(CN(Cc3cccs3)CCO2)C1` (stereo not given), the INHIBITION was 2.02%. Compound `COc1coc(CN2CCCC3(CCC(=O)N(CC4CC4)C3)C2)cc1=O` (stereo not given) has an INHIBITION of 33.2%. `CC(NS(C)(=O)=O)C(=O)N1CCCN(Cc2cscn2)CC1` (stereo not given) gave an INHIBITION of 48.9%. For `COC[C@@H]1CN(C)C(=O)[C@@H]2CCN(Cc3ccco3)CC[C@H]12`, the INHIBITION was 54.1%. In the case of `CCc1nc(C2CCCN(C(=O)c3ccc4[nH]cnc4c3)C2)no1` (stereo not given), the INHIBITION was 5.7%. For `CS(=O)(=O)CCC(=O)Nc1nccn1Cc1ccccc1Cl`, the INHIBITION was 53.5%. `Cc1nn(C)c2cn(CC(=O)N3CCN(c4ccccc4)CC3)nc12` showed an INHIBITION of 30.8%. For `CCCc1cc(N2CCC(NCCc3ccc(O)cc3)CC2)nc(C)n1`, the INHIBITION was 30.3%. For `Cc1cccc2ncn(C(C)Cn3cccn3)c(=O)c12` (stereo not given), the INHIBITION was 31.7%. With `CC(C)(C(=O)N1CCC(CS(N)(=O)=O)CC1)c1ccccc1F` the INHIBITION was 17.9%. In the case of `CCc1cnc(C)nc1N1CCS(=O)(=O)CC1`, the INHIBITION was 57.3%. Compound `CCOc1ncccc1NC(=O)C1CCS(=O)(=O)C1` (stereo not given) has an INHIBITION of 11.9%. For `CNC(=O)c1cc2c(nc1NCC(C)C)CCN(c1ncccn1)CC2`, the INHIBITION was 85.4%. With `CC(=O)Nc1ccc(C(=O)NCCCn2cccc2)cc1` the INHIBITION was 18.7%. For `Cc1noc(C2CCN(C(=O)C3CCCO3)CC2)n1` (stereo not given), the INHIBITION was 35.6%. For `Clc1ccccc1CN1CCc2nc(C3CCCCN3)ncc2C1` (stereo not given), the INHIBITION was 43.2%. `Cn1nccc1C1CCN(Cc2csc(-c3ncccn3)n2)CC1` gave an INHIBITION of 11.1%. `CN(C)S(=O)(=O)N1CC(c2nc(N)ncc2-c2ccc(F)cc2)C1` gave an INHIBITION of -20.6%. `CN(CCc1noc(C2CC2)n1)C(=O)CCc1cc2n(n1)CCCNC2` gave an INHIBITION of 46.6%. With `c1cnc(N2CCc3onc(CN4CCOCC4)c3C2)cn1` the INHIBITION was 12.6%. Work on `CN1CCN(C2CCN(CCOc3ccc(C#N)cc3)CC2)C1=O` yielded an INHIBITION of 41.5%. `CCc1nc(CN2CCN(C(=O)c3cnccn3)CC2)cs1` gave an INHIBITION of 9.94%. Work on `O=c1[nH]ncc(NCCOc2cccc(Br)c2)c1Cl` yielded an INHIBITION of 15.6%. For `CCn1ncc2c1CCCC2NCc1cc(C)ccc1OC` (stereo not given), the INHIBITION was 9.14%. `C[C@H]1CN(Cc2cccc(F)c2)C[C@@]12CCN(CC(=O)N(C)C)C2=O` showed an INHIBITION of 19.8%. `CC1c2ncc(CN3CCN(C)CC3)n2CCN1Cc1cnn(C)c1` (stereo not given) showed an INHIBITION of 33.2%. `c1ccc(-c2nc(CCNCc3ccccn3)co2)cc1` was tested, and the INHIBITION was 34.4%. With `NCC(c1ccccc1)N1CCc2sccc2C1` (stereo not given) the INHIBITION was -41.8%. `CCN(CCO)Cc1cn(-c2cccc(F)c2)nc1-c1ccc(C)o1` gave an INHIBITION of 25.7%. Work on `COC(=O)c1cccc(C(=O)NCc2ccc3c(c2)CCCN3C)c1` yielded an INHIBITION of 34.7%. Compound `COCc1noc(-c2ccc(N3CCCCC3CCCO)nc2)n1` (stereo not given) has an INHIBITION of 35.8%. For `CN(C)C(=O)c1cn[nH]c1C1CCCN1Cc1cncn1C` (stereo not given), the INHIBITION was -11.3%. In the case of `NC(=O)C1CCN(c2cncc(-n3cccn3)n2)CC1`, the INHIBITION was 48.3%. `CC(NCCN1CCC(N(C)C)CC1)c1ccc(Cl)s1` (stereo not given) showed an INHIBITION of 27.7%. Compound `CSCC[C@H]1CN2CCC[C@H]2CN1Cc1coc2ccc(C)cc2c1=O` has an INHIBITION of 43.6%. Work on `N#Cc1ccc(C(=O)NS(=O)(=O)c2ccc(C#N)c(Cl)c2)cc1` yielded an INHIBITION of 57.2%. For `O=C(C1CCOC1)N1CCC2(CC1)CN(c1ncccn1)CCO2` (stereo not given), the INHIBITION was 25.2%. In the case of `CC(C)C(=O)N1Cc2ccccc2CC2(CCCN2C)C1` (stereo not given), the INHIBITION was 37.5%. `Cc1cc(N2CCCC2c2cncc(N(C)C)n2)ncn1` (stereo not given) showed an INHIBITION of 14.7%. `COCCN1C(=O)CO[C@H]2CN(S(=O)(=O)c3ccccc3)C[C@H]21` gave an INHIBITION of -6.3%. `Cc1ccc(N(C)S(=O)(=O)c2cc(C(=O)O)cs2)cc1` was tested, and the INHIBITION was 52.5%. `O=c1c2cnc(N3CCCCC3)nc2ccn1Cc1ccco1` showed an INHIBITION of -33.7%. `CCN(Cc1ccncc1)C1CCCN(Cc2ccc(F)cc2OC)C1` (stereo not given) was tested, and the INHIBITION was 25.5%. For `Cc1ncc(CN2CCOCC2)c2cc(C(=O)c3ccc(Br)cc3)oc12`, the INHIBITION was -21.8%. `COCCNC(=O)Nc1cc2c(cc1SC)OCCO2` showed an INHIBITION of 69.1%. With `NC(=O)CCN1CCc2onc(-c3ccccc3F)c2C1` the INHIBITION was -62.1%. `Cc1nc(-c2ccccc2)sc1CNC1CCc2ncnn2C1` (stereo not given) gave an INHIBITION of 8.64%. `Cc1c(Br)c(C(F)(F)F)nn1C(C)C(=O)O` (stereo not given) was tested, and the INHIBITION was 8.49%. Compound `COc1cc(CN2CCCC2)ccc1OC12CCCN(CC1)C2` (stereo not given) has an INHIBITION of -14.7%. With `Cc1ccc(CN2CCn3c(C(=O)N(C)C)cnc3C2)s1` the INHIBITION was 42.1%. In the case of `COc1ccc(F)cc1C(C)NC(=O)NCCCn1cncn1` (stereo not given), the INHIBITION was 11.9%. Work on `Cc1cnc(-c2nc(O)c3c(n2)CN(C(=O)C2CCCO2)CC3)cn1` (stereo not given) yielded an INHIBITION of 9.05%. `Cc1cnn(CCNCc2csc(-c3ccsc3)n2)c1` was tested, and the INHIBITION was -69.15%. In the case of `CNC(=O)CN1CCCC12CCN(C(=O)c1ccoc1)CC2`, the INHIBITION was 56.8%. `CCN1CC2(CCC1=O)CCN(C(=O)c1cn3cccnc3n1)CC2` gave an INHIBITION of -13.6%. Work on `Cc1cnn(CC2CN(Cc3nc(C)no3)CCO2)c1` (stereo not given) yielded an INHIBITION of 4.71%. `Cc1ccc(C2CCCN(S(=O)(=O)N3CCOCC3)C2)nc1` (stereo not given) showed an INHIBITION of 19.85%. In the case of `Cc1ccn(CCC(=O)NCc2ccc(C)o2)n1`, the INHIBITION was 27.5%. `COc1ccc2cc(CNc3c(C)nn(C(C)C)c3C)ccc2c1` was tested, and the INHIBITION was 62.8%. With `COc1ccccc1CNc1ncc(-c2cc(C)no2)c(C(C)C)n1` the INHIBITION was 79.7%. In the case of `CCC(=O)N1CCCc2c(cnn2C)C1`, the INHIBITION was -5.452%. With `Cn1ccc(CN2CCC(CN3CCOCC3)CC2)cc1=O` the INHIBITION was 31.3%. With `Cn1nc(C(=O)NCc2ccc(Cl)cc2)c2c1CCS(=O)(=O)C2` the INHIBITION was 53.2%. Compound `O=C(CCCn1ccnc1)NC1CCCN(c2ccccc2Cl)C1` (stereo not given) has an INHIBITION of 88%. `FC(F)(F)c1ccccc1CCC1CCCN(Cc2cscn2)C1` (stereo not given) was tested, and the INHIBITION was 76.7%. In the case of `CS(=O)(=O)NC[C@H]1OC[C@@H]2CCN(Cc3ccc(F)cc3)C[C@@H]21`, the INHIBITION was -16.2%. `Cc1cc(C)c2nc(C)c(C(=O)N3CCC(N4CCCC4)CC3)cc2c1` showed an INHIBITION of 31%. Compound `COCCN(Cc1ccc(C)cc1)CC1CCOC1` (stereo not given) has an INHIBITION of 67.4%. For `CCN1CC(c2ccccc2)CC2(CCN(Cc3ncc[nH]3)CC2)C1` (stereo not given), the INHIBITION was 42.1%. `Cc1ccc(OCc2occc2C(=O)N2CCCCC(N)C2)cc1` (stereo not given) gave an INHIBITION of 11.8%. `COc1cc(C2c3c(n[nH]c3C)N=C3COC(=O)C32)cc2c1OCO2` (stereo not given) gave an INHIBITION of 58.1%. `Cc1ccc(C2(CN3CCN(Cc4cnc(C)n4C)CC3)CC2)cc1` gave an INHIBITION of 12.8%. With `Cc1cccc(CN2C[C@@H]3COC[C@]3(CNC(=O)N3CCCC3)C2)n1` the INHIBITION was 21%. `Cc1cc(C)c(OCC(=O)NS(=O)(=O)c2c(C)noc2C)c(C)c1` was tested, and the INHIBITION was 55.1%. Compound `CCNC(=O)c1ccoc1CN1c2ccccc2CC1C` (stereo not given) has an INHIBITION of -3.19%. `O=S(=O)(CCCN1CCCCC1Cn1cncn1)c1ccccc1` (stereo not given) gave an INHIBITION of -29.8%. `COC(=O)CCC(=O)N1CCc2nc(C(=O)N(C)C)sc2CC1` gave an INHIBITION of 79.2%. With `COCc1ccccc1CNC(=O)CNc1ccccc1C(C)=O` the INHIBITION was -1.79%. In the case of `CN1CCCN(c2nccc(-c3c[nH]nc3C3CCCCC3)n2)CC1`, the INHIBITION was 68.9%. `Cc1cc(CN(C)Cc2ncc(-c3cccs3)o2)no1` was tested, and the INHIBITION was 1.84%. With `Cc1cc(C)c(C(=O)N2CCCC(O)(CN3CCCC3)C2)cc1C` (stereo not given) the INHIBITION was 34.9%. In the case of `O=C(c1ccco1)N1CCOCC2(C1)CN(c1cccnc1)C(=O)CO2` (stereo not given), the INHIBITION was 3.58%. Work on `COc1ccc(Br)cc1CN(C)C(C)c1nc(C(C)C)no1` (stereo not given) yielded an INHIBITION of 3.73%. In the case of `CCOCCC(=O)Nc1cc(C(N)=O)ccc1N1CCCC(C)C1` (stereo not given), the INHIBITION was 73%. In the case of `COCCOC1CCN(C(C(=O)O)c2ccc3c(c2)OCO3)CC1` (stereo not given), the INHIBITION was 14.9%. In the case of `CCC(=O)N1CCN(c2ncnc3cc4c(cc23)OCCO4)CC1`, the INHIBITION was 41.6%. `Cc1ncsc1C(=O)NCc1ccc(-c2n[nH]cc2C(=O)N(C)C)cc1` gave an INHIBITION of -3.05%. In the case of `OCC1CCCCN1CCn1ccnc1-c1nc2ccccc2[nH]1` (stereo not given), the INHIBITION was 38.8%. In the case of `CN(Cc1ccsc1)C(=O)CN1CCCCC1Cn1cccn1` (stereo not given), the INHIBITION was -96.9%. `COCCCNC(=O)CN(C)C(C)c1nc(C)no1` (stereo not given) showed an INHIBITION of 14.6%. Compound `Cc1noc([C@H]2C[C@@H]3CCN(c4nnc(C)s4)C[C@H]3O2)n1` has an INHIBITION of 39.5%.
